# Polio RdRp inh = poliovirus RdRp elongation inhibitors, primary screen, biochemical, fluorescence polarization, total intensity; Genome polyprotein (Poliovirus type 1 (strain Mahoney)), P03300; poliovirus polymerase elongation; stronger effect = lower value; % elongation, % (compound at 16.7 µg/mL); hit rate 0.66% among 150,000; AID 588519, 2011; in the data active means % elongation below about 90%
# Target sequence (P03300 1749-2209 limits assumed): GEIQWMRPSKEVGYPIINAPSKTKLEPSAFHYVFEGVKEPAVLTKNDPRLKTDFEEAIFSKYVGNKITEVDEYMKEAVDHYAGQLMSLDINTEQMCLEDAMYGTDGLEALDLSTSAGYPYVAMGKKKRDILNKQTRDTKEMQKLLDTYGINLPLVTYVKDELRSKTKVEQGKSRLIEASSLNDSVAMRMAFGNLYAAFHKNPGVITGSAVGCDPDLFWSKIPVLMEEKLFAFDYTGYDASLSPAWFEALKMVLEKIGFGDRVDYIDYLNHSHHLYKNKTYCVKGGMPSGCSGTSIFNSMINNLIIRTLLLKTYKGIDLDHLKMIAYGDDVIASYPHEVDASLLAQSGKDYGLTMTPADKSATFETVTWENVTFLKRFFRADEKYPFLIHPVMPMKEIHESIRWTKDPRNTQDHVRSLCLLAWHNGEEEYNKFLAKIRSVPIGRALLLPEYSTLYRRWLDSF
# Mtb MenB inh = M. tuberculosis MenB inhibitors, primary screen, biochemical, absorbance | hit rate 0.43% among 100,000 | AID 540299, 2011 | 1,4-dihydroxy-2-naphthoyl-CoA synthase (Mycobacterium tuberculosis (strain ATCC 25618 / … | inhibition, % (test concentration not listed) | MenB enzyme assay, absorbance read-out; in the data active means inhibition above about 21%, passing the limit was not always enough
# MbtI inh = MbtI salicylate synthase inhibitors, primary screen, biochemical, fluorescence intensity. hit rate 0.89% among 100,000. purified MbtI enzyme, fluorescence intensity read-out. inhibition, % (concentration not given with the values); in the data active means inhibition mostly above about 56%, no sharp cut-off; inactive means mostly below about 77%
# An asterisk follows results filed as active; . = no result shown. A selection: hits, their analogues and other compounds. The true share with any hit is near 1.4%.
SMILES,Polio RdRp inh,Mtb MenB inh,MbtI inh
Cc1cc(N)n(-c2nc3ccccc3n2Cc2ccc(C#N)cc2)n1,101.0,.,-9.4
CC(=C1C(=O)c2ccccc2C1=O)N1CCc2ccccc2C1,89.0*,-65.2,12.8
CC1=CC(=N/C(C)=N/S(=O)(=O)c2ccc(C)cc2)C=C(C)C1=O,105.0,2.9,86.3*
CSc1ccc(-c2nc3ccccc3c(=O)[nH]2)cc1,98.0,0.0,-7.2
c1ccc(CNCCSc2nnnn2-c2ccccc2)cc1,102.0,-5.9,-1.1
CCCn1c(C2CC(=O)N(c3ccc(CC)cc3)C2)nc2ccccc21 (configuration not stated),104.0,-18.3,-6.6
O=C(O)/C=C/C(=O)c1ccc(F)cc1,43.0*,.,74.0*
Cc1nonc1OCC(C)(N)COc1nonc1C,99.0,-7.3,-6.3
Cc1ccc(N(CCO)S(=O)(=O)c2ccc(NC3=NS(=O)(=O)c4ccccc43)cc2)cc1,101.0,31.0,11.4
c1ccc(OCCSc2nc3ccccc3[nH]2)cc1,101.0,-1.0,-1.1
C=CCNC(=O)c1cc(-c2ccccc2)on1,100.0,33.8*,8.2
CCN(C(=O)c1cn(CC(C)C)c(=O)c2cc(OC)c(OC)cc12)c1cc(OC)ccc1OC,101.0,.,.
CNC(=O)c1ccc(CN2CCc3ccccc3C2)cc1,102.0,27.3*,-0.4
COc1ccc(S(=O)(=O)c2c(Nc3ccccc3F)sc(C(=O)c3cccc(OC)c3)c2N)cc1,106.0,.,.
CC1CCN(C(=O)Cn2cc(C=C3C(=O)N(C)C(=O)N(C)C3=O)c3ccccc32)CC1,105.0,-18.6,-4.3
O=C(O)NC(=O)c1ccccc1,107.0,-5.8,16.2
S=C(c1c[nH]c2ccccc12)N1CCCCC1,105.0,-21.0,78.6*
O=C1CC(=O)N(Cc2ccc(F)cc2)C(=O)N1,98.0,-28.0,-2.9
CCOC(=O)/C(C#N)=C1\CC2CCC1(C)C2(C)C (configuration not stated),98.0,20.7,83.8*
CC1(C)C2CC=C(/C=C(\C#N)C(N)=O)C1C2 (configuration not stated),98.0,7.5,-1.2
CCOc1ccc(C(N)=O)cc1OC,99.0,-62.7,15.5
O=c1c2ccccc2c2nc3c(=O)c4ccccc4c3nc12,95.0,6.6,-1.9
NC(=O)c1ccc(NC(=O)CSC(=O)c2ccccc2)cc1,102.0,.,70.2*
CCOc1ccc(/C=C/C(=O)Nc2sc3c(c2C(=O)OC)C(C(=O)OC)CC3)cc1 (configuration not stated),79.0*,.,.
N#CCCn1c(SCc2csc(-c3ccccc3)n2)nc2ccccc21,107.0,-5.9,14.6
SMILES,Polio RdRp inh,Mtb MenB inh,MbtI inh
COc1ccc(OC)c(Nc2nc3ccccc3n3c(C)nnc23)c1,106.0,.,.
CCOC(=O)C1=C(CSc2nnc(-c3ccccc3)n2CC)NC(=O)NC1c1cccs1 (configuration not stated),105.0,-30.0,-11.4
CSc1ncc(C(=O)OC(C)c2nc3ccccc3c(=O)[nH]2)n1-c1ccc(F)cc1 (configuration not stated),104.0,-8.1,-10.8
CC(=O)NC(CC(=O)Nc1nc2ccccc2[nH]1)c1ccccc1 (configuration not stated),104.0,-8.4,4.8
COC(=O)C(C(=O)OC)c1nc2ccccc2nc1Cl,99.0,4.1,-12.1
COC(=O)c1sc(N)c(C(=O)OC)c1CN1C(=O)c2ccccc2S1(=O)=O,107.0,-8.4,-2.3
O=C(c1cc(=O)[nH]c2ccccc12)N1CCCc2ccccc21,.,-4.6,-1.8
CCCCN(C)C(=O)C1CCC(CNS(=O)(=O)c2ccc3c(c2)CC(C)N3C(C)=O)CC1 (configuration not stated),15.0*,.,.
CCCOc1ccc(C(=O)O)cc1,103.0,.,-5.4
Nn1c(SCCC(=O)O)nnc1-c1ccccc1,104.0,-12.7,-9.2
O=c1c2cnn(-c3ccccc3)c2nc(-c2ccco2)n1-c1ccccc1,.,.,-7.0
C[C@H](NC(=O)c1ccc(Br)cc1)C(=O)O,102.0,-12.3,6.5
CCCS(=O)(=O)c1c(S(=O)(=O)CCC)c2cc(CC)ccn2c1C(=O)c1ccc(F)cc1,98.0,-32.5,.
O=C(CSc1nnc(-c2ccco2)o1)N1CCCc2ccccc21,99.0,-21.2,-10.9
O=C1OCC(c2cccs2)=C1c1cccs1,108.0,-22.4,-17.2
O=C1C(Sc2ccccc2)=C/C(=N/S(=O)(=O)c2cccs2)c2ccccc21,92.0,-5.2,92.0
CCC(=O)N1CCN(c2nc3c(C)c(Cl)ccc3s2)CC1,103.0,-22.5,11.6
O=c1c(-c2ccc(I)cc2)[n+]([O-])c2ccccc2n1O,101.0,-114.1,43.0
CC(C)NC(=O)CSc1nc2ccccc2s1,105.0,-31.2,30.1
COc1ccc(CNCc2cccc(OC)c2)cc1,89.0*,0.3,4.8
Cc1cc(C(=S)NC(=O)c2ccccc2)c(C)n1C,102.0,-17.6,65.3*
O=C1C=CC(=O)N1c1cccc(Cl)c1,103.0,4.2,100.5*
CCOC(=O)c1c(NC(C)=O)c2c3c(sc2n1Cc1ccc(F)cc1Cl)CCCC3,103.0,-13.2,-7.2
CCOc1ccc(-c2c(=O)n(O)c3ccccc3[n+]2[O-])cc1,99.0,-142.2,86.8*
O=C(Cn1cnc2c(oc3ccccc32)c1=O)Oc1ccccc1Cl,60.0*,-18.8,11.7
SMILES,Polio RdRp inh,Mtb MenB inh,MbtI inh
CCCN(C(=O)c1coc(=O)c2ccccc12)c1ccccc1C,98.0,.,.
CC1=Nn2c(nc3sc(C)c(C)c3c2=O)SC1,100.0,-1.5,0.6
CCOC(=O)c1c(NC(=O)c2cc(-c3ccc(Br)cc3)on2)sc(C)c1C,89.0*,.,.
Cc1[nH]c(=O)[nH]c(=O)c1S(=O)(=O)N1CCC(C(=O)NCCN2CCN(c3ccccc3)CC2)CC1,98.0,4.4,-0.2
CCCCc1ccc(N2C(=O)C=CC2=O)cc1,101.0,.,97.6*
Cc1cccc2sc(NNC(=O)c3ccc(S(=O)(=O)N4CCCC4)cc3)nc12,101.0,-54.8,4.8
CCOc1ccc(NC(=O)Cn2c(=O)n(CC(=O)NCCc3ccccc3)c(=O)c3sccc32)cc1,81.0*,.,.
NC(=S)c1ccc(-c2cccs2)s1,102.0,-24.7,100.3
CCOC(=O)NC(=S)Nc1ccc(OC)cc1,100.0,-7.1,-4.8
N#CC(C#N)=Cc1ccc(OC(=O)c2ccccn2)cc1,87.0*,-163.3,33.5
COC(=O)c1c(NC(=O)CCCOc2ccc(C)cc2)sc2c1CCCC2,95.0,.,.
O=C(NC(=O)N1CCSC1)c1c(F)cccc1Cl,110.0,-8.2,2.6
Cc1cc(-n2sc3ccccc3c2=O)c2ccccc2n1,121.0,2.5,-1.8
CC(NC(=O)c1ccc(F)cc1)C(=O)O (configuration not stated),102.0,38.4*,48.6
CCCCn1c(=O)[nH][nH]c1=S,96.0,-17.1,77.9*
CC(C)n1nnnc1SCC(=O)c1ccc(F)cc1,101.0,27.8*,0.1

# From PubChem BioAssay
